Results on eight compounds are retold here after PubChem BioAssay (Tox21).

Inconclusive results are not listed. More than one record can exist for a structure, and the calls need not agree. The source made the active and inactive calls. Unless noted, the call rests on the fitted dose curve.

Test [1] in a line: Nuclear factor erythroid 2-related factor 2/antioxidant responsive element (Nrf2/ARE) small molecule agonists: qHTS cell viability counter screen in human keratinocytes (AID 1919968; active means well fitted curve in the direction sought with a large enough effect in the repeat runs; an effect the other way counts as inactive or inconclusive; further: nearly all actives have a fitted effect of over 55% in size). Put shortly: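 In human HaCaT keratinocytes stably expressing an ARE-driven luciferase, compound exposure lasted 23 h at 37 C under 5% CO2. Viable cells are quantified with a protease-based fluorogenic reagent (CellTiter-Fluor) read 1 h after addition.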
Background: Quantitative high-throughput screening tests each substance at several concentrations.

Test [2] deals with Gonadotropin-releasing hormone receptor (Homo sapiens) (UniProt P30968). The test can be described thus: Human gonadotropin-releasing hormone receptor (GnRHR) small molecule agonists, calcium flux assay in GnRHR-HEK293 cells (AID 1920063). Further: nearly all actives have a fitted effect of over 35% in size. The gist of the method: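 Intracellular calcium rise is the read-out: engineered human GnRHR HEK293 cells, dye-loaded, are exposed to DMSO-dissolved compounds and fluorescence at Ex/Em 480/540 is tracked for 3 min.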
Sequence of Gonadotropin-releasing hormone receptor (Homo sapiens) (P30968 whole entry, looked up): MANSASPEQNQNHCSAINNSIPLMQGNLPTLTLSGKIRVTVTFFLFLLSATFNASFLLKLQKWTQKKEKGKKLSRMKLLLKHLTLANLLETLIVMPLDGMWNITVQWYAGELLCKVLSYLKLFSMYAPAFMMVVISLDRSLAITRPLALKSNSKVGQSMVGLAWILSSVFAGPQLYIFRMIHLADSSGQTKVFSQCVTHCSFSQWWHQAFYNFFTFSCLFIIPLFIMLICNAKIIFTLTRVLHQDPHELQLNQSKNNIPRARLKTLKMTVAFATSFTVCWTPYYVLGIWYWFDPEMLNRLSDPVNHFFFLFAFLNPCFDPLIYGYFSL
On the technique in general: Calcium flux is commonly read through the fluorescence of an indicator in the cells.

The target in test [3] is KiSS-1 receptor (Homo sapiens) (UniProt Q969F8). The test can be described thus: Human kisspeptin (KISS1R) small molecule agonists, calcium flux assay in KISS1R-HEK293 cells (AID 1920064; active means well fitted curve in the direction sought with a large enough effect in the repeat runs; an effect the other way counts as inactive or inconclusive). Put shortly:
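Concentration-response testing used 15 concentrations in triplicate on human KISS1R-expressing HEK293 cells. Calcium-dependent fluorescence (Ex/Em 480/540) was followed kinetically for 3 min after compound transfer.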

Test [4] in a line: G protein-coupled receptor (GPCR) small molecule agonists, calcium flux assay: HEK293 wild type cell line counter screen (AID 1920065). The gist of the method:
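Fluorescence intensity signals activation. After overnight (18 h) culture and a 1 h calcium dye load at 37 C, compounds are added by pin tool and the plate read at 480/540 nm for 3 min in 1 s steps.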

The nature of test [5]: p53 small molecule agonists, cell-based qHTS assay with human liver microsomes: qHTS cell viability counter screen (AID 1963579). Further: nearly all actives have a fitted effect of over 45% in size. The gist of the method:
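Cytotoxicity counter screen: p53RE-bla, 4,000 cells/well; 5 h settle, 37 C/5% CO2; cpd + HLM 0.5 mg/mL + NADPH 0.5 mg/mL (final); 16 h, 37 C; CellTiter-Glo, 30 min RT, luminescence.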

Test [6] is described as follows: p53 small molecule agonists, cell-based qHTS assay with rat liver microsomes: qHTS cell viability counter screen (AID 1963580). Further: nearly all actives have a fitted effect of over 45% in size. The gist of the method:
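Luminescent ATP readout (CellTiter-Glo, 30 min at room temperature) reports viability of p53RE-bla HCT-116 cells after 16 h at 37 C with test compounds under metabolic activation by rat liver microsomes and NADPH at 0.5 mg/mL final each.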

Test [7] is described as follows: p53 small molecule agonists, cell-based qHTS assay: qHTS cell viability counter screen (AID 1963581). Further: nearly all actives have a fitted effect of over 45% in size. Further: potency means the concentration at half of the fitted maximal effect. Put shortly: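 Luminescence from CellTiter-Glo, reflecting ATP content, serves as the cytotoxicity measure; it is taken after the 2 h reporter substrate step in HCT-116 p53RE-bla cells dosed for 16 h at 37 C.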
Test [8] in a line: cAMP Responsive Elements (CRE) small molecule antagonists, cell-based qHTS assay (AID 1963591; active means well fitted inhibition curve with a large enough effect in the signal ratio in the repeat runs, not every such curve was filed as active; the % refers to the signal ratio). Put shortly:
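Stimulation used NKH477 at a final 0.25 uM for 3 h in compound-treated CRE-bla HEK293T cells, seeded 18 h beforehand. Reporter activity was measured with LiveBLAzer B/G FRET substrate after 2 h at room temperature.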

Test [9] concerns the target D(2) dopamine receptor (Homo sapiens) (UniProt P14416). Put plainly: Dopamine D2 receptor (DRD2) small molecule agonists, cell-based qHTS assay (AID 1963594). Further: nearly all actives have a fitted effect of over 35% in size. The gist of the method:
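HEK293 cells stably expressing DRD2 were cultured 24 h at 37 C, then given Ro20-1724 (0.1 mM final) and compounds for 10 min at room temperature. NKH477 (200nM) was then added for 30 min. cAMP was read by HTRF.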

Test [10] is described as follows: cAMP Responsive Elements (CRE) small molecule agonists, cell-based qHTS assay (AID 1963590). Put shortly: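 Compound exposure lasted 3 h at 37 C/5% CO2 in CRE-bla HEK 293T cells grown in assay medium with 10% dialyzed FBS and 25 mM HEPES. Reporter signal came from LiveBLAzer B/G FRET substrate, 2 h, room temperature.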
Test [11] addresses Beta-2 adrenergic receptor (Homo sapiens) (UniProt P07550). The test can be described thus: Adrenergic beta2 receptor (ADRB2) small molecule agonists, cell-based qHTS assay (AID 1963593).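 Further: CHO cells stably overexpressing human ADRB2.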 The gist of the method:
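CHO cells stably over-expressing ADRB2 were plated overnight at 37C, then dosed with compounds plus a stimulation mix containing 100uM IBMX and 25uM Ro-20-1724 for 0.5hr at room temperature. cAMP was measured by HTRF competition, 1hr.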

Test [12] deals with D(2) dopamine receptor (Homo sapiens) (UniProt P14416). The test can be described thus: Dopamine D2 receptor (DRD2) small molecule antagonists, cell-based qHTS assay (AID 1963595; active means well fitted inhibition curve with a large enough effect in the signal ratio in the repeat runs, with a control signal flat; the % refers to the signal ratio). Put shortly: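 Antagonist mode in DRD2-HEK293 cells: after compound addition with 0.1 mM Ro20-1724, cells received quinpirole (12 nM) and NKH477 (200 nM) for 30 min at room temperature; HTRF cAMP read after 1 h detection.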
Sequence of D(2) dopamine receptor (Homo sapiens) (P14416 whole entry, looked up): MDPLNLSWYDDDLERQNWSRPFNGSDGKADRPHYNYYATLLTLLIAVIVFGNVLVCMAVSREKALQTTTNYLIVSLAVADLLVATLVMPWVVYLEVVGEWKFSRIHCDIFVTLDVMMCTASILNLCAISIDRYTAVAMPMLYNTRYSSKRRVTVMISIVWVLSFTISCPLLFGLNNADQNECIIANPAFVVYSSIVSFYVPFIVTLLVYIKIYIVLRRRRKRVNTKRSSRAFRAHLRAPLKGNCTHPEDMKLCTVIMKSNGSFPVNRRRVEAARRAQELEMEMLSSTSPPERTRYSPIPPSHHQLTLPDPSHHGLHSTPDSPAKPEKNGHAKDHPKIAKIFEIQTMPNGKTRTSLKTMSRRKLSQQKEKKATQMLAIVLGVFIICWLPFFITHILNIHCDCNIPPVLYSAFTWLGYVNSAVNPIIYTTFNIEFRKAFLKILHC

Test [13] deals with 5-hydroxytryptamine receptor 2A (Homo sapiens) (UniProt P28223). The test can be described thus: 5-hydroxytryptamine receptor 2A (HTR2A) small molecule antagonists, cell-based qHTS assay (AID 1963586). Further: nearly all actives have a fitted effect of over 45% in size. The gist of the method:
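CHO cells stably expressing human HTR2A were plated for 18 h at 37 C, then loaded with calcium dye for 1 h. Compounds were preincubated 5 min at room temperature before DOI (4 nM solution) was added. Kinetic fluorescence was read for 3 min.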

The target is the same in test [14]. Put plainly: 5-hydroxytryptamine receptor 2A (HTR2A) small molecule agonists, cell-based qHTS assay (AID 1963587). Further: nearly all actives have a fitted effect of over 30% in size. Put shortly: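 HTR2A-CHO cells, plated 18 h at 37 C/5% CO2, dye-loaded 1 h at 37 C; compounds in DMSO added by pin tool (agonist mode). Intracellular calcium flux read as kinetic fluorescence on FDSS over 2 min at 1 s intervals.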
Test [15] has as its target Muscarinic acetylcholine receptor M1 (Homo sapiens) (UniProt P11229). The test can be described thus: Cholinergic receptor muscarinic 1 (CHRM1) small molecule antagonists, cell-based qHTS assay (AID 1963588). Further: nearly all actives have a fitted effect of over 40% in size. Put shortly: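 Compounds were tested at 15 concentrations in three independent runs. Dye-loaded CHRM1-CHO cells were exposed 5 min at room temperature before stimulation by acetylcholine added at 50nM. Intracellular calcium was read kinetically on FDSS for 3 min.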

Test [16] shares this target. The test can be described thus: Cholinergic receptor muscarinic 1 (CHRM1) small molecule agonists, cell-based qHTS assay (AID 1963589). Further: nearly all actives have a fitted effect of over 35% in size. The gist of the method: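 Fluorescent calcium dye reports M1 activation in stably transfected CHO cells. Compounds, 15 concentrations, added after 1 h dye loading at 37 C; kinetic reading at 1 sec intervals.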
Test [17] concerns the target Beta-2 adrenergic receptor (Homo sapiens) (UniProt P07550). The test can be described thus: Adrenergic beta2 receptor (ADRB2) small molecule antagonists, cell-based qHTS assay (AID 1963592). Further: series mostly up to about 92 µM; nearly all actives have a fitted effect of over 50% in size. The gist of the method:
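Assay format: CHO-ADRB2 cells, 18-20hr seeding at 37C/5% CO2, then compound plus 1nM isoproterenol agonist mix for 0.5hr RT. Homogeneous time-resolved fluorescence cAMP detection after 1hr, expressed as 665/615 nm ratio.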

Sequence of Muscarinic acetylcholine receptor M1 (Homo sapiens) (P11229 whole entry, looked up): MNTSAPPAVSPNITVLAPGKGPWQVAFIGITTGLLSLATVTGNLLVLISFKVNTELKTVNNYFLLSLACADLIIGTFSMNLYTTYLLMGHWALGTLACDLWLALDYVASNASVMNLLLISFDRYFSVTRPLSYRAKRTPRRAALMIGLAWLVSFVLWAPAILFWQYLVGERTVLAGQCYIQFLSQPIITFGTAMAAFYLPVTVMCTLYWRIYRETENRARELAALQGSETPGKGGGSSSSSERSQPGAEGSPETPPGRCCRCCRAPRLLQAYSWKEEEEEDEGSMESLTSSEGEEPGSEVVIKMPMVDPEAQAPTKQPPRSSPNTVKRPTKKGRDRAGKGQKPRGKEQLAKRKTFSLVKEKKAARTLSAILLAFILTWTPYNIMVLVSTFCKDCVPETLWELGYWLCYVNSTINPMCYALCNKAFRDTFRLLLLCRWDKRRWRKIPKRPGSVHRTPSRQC
Sequence of Beta-2 adrenergic receptor (Homo sapiens) (P07550 whole entry, looked up): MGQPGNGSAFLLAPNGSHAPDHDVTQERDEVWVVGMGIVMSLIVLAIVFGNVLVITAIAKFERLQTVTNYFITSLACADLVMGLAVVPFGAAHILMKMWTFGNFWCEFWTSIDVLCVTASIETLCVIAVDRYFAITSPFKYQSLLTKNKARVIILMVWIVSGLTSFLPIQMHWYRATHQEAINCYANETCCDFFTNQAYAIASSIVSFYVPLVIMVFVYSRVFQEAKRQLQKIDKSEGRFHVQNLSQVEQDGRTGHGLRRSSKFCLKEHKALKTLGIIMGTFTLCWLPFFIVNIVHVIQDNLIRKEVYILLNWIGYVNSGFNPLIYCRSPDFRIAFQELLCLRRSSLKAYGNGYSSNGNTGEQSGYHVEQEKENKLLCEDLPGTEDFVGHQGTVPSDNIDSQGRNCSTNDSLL
Sequence of 5-hydroxytryptamine receptor 2A (Homo sapiens) (P28223 whole entry, looked up): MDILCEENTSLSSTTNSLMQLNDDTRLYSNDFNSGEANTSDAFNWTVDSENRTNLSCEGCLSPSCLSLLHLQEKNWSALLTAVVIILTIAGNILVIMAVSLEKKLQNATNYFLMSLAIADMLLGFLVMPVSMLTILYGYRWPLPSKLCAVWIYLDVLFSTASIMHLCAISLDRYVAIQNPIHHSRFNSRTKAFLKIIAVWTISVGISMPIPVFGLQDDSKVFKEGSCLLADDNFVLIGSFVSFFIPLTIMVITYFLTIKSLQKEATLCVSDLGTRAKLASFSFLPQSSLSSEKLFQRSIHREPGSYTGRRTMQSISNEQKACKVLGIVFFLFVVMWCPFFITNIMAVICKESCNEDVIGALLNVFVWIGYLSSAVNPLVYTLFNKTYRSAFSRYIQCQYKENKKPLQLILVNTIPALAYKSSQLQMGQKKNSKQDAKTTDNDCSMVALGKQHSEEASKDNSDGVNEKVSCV
Sequence of KiSS-1 receptor (Homo sapiens) (Q969F8 whole entry, looked up): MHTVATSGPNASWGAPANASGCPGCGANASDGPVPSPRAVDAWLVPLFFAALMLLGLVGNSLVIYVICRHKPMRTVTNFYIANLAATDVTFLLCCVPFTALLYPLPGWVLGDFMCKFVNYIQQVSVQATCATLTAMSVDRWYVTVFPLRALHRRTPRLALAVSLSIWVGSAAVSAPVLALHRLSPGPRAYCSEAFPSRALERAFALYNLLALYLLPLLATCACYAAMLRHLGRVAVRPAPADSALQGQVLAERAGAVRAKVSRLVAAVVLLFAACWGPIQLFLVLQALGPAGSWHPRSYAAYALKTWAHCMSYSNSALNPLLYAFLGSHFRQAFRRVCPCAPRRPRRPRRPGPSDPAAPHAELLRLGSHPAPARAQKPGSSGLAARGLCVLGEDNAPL

Take `COc1ccnc(CS(=O)c2nc3ccc(OC(F)F)cc3[nH]2)c1OC` (stereo not drawn): the Potency result in test [1], in [2], in [3], in test [4], in test [5] and in test [6] was “inactive” in each case. In addition, the Potency entry in [7], in test [8] and in [9] was “inactive” throughout.
On to `CC(C)C1CCC(C(=O)N[C@H](Cc2ccccc2)C(=O)O)CC1` (stereo partly drawn), for which the Potency entry in test [1], in [2], in test [3], in test [4], in test [5] and in test [6] was “inactive” throughout. Further, the Potency result in test [7], in [10], in [8], in [11], in test [9] and in test [12] was “inactive” throughout.
For the compound `O=C1CCCCCO1`, the Potency result in test [1], in test [2], in [3], in test [4], in [5] and in test [6] was “inactive” in each case. For the same compound, the Potency result in [13], in test [14], in [15], in test [16], in [10] and in [8] was “inactive” throughout. The Potency entry in test [17], in [9] and in [12] was “inactive” throughout.
In the case of `CC(=O)Nc1ccc(S(=O)(=O)Cl)cc1`, the Potency entry in test [1], in [2], in [3], in test [4], in [5] and in [6] was “inactive” each time. For the same compound, the Potency entry in test [7], in test [14], in test [15], in [16], in test [10] and in test [8] was “inactive” each time. Also, the Potency result in [17], in [11], in [9] and in [12] was “inactive” in each case.
As for `Clc1sc(Cl)c(Cl)c1Cl`, the Potency entry in test [1], in [2], in [3], in [4], in [5] and in test [6] was “inactive” each time. In addition, the Potency entry in test [7], in test [13], in test [14], in test [16], in test [10] and in test [8] was “inactive” throughout. The Potency entry in test [17], in test [11], in test [9] and in test [12] was “inactive” each time.
`CC(C)CO`: the Potency result in test [1], in test [2], in [3], in [4], in [5] and in test [6] was “inactive” throughout. The Potency result in test [7], in test [10], in [8], in test [17], in test [9] and in [12] was “inactive” in each case.
In the case of `CCOCN(C(=O)CS(=O)(=O)O)c1c(C)cccc1CC`, the Potency result in [1], in test [2], in test [3], in test [4], in test [5] and in test [6] was “inactive” throughout. Moreover, the Potency result in test [7], in test [16], in [10], in test [8], in [17] and in test [11] was “inactive” in each case. The Potency entry in test [9] was “inactive”.
Consider `CCCCOCCOCCOCc1cc2c(cc1CCC)OCO2`, for which the Potency result in [1], in test [2], in test [3], in test [4], in [5] and in [6] was “inactive” in each case. Further, the Potency entry in test [13], in test [14], in test [15], in test [16], in [17] and in test [11] was “inactive” each time. In addition, the Potency entry in [9] and in test [12] was “inactive” in each case. In test [7], the Potency is 41.3 µM (active) and inactive.
